From PubChem BioAssay AID651616 (The Scripps Research Institute Molecular Screening Center, 2012)
In all, about 5,600 compounds went through this assay and about 4,400 (79%) were called active. So high a share suggests a set chosen from earlier hits. Only a sample is shown. Unmarked numbers belong to inactive results. No stated cut-off is given here; in the data, active means inhibition above about 27%; inactive means the rest.

Each compound was assayed against Fructose-bisphosphate aldolase (Mycobacterium tuberculosis (strain ATCC 25618 / H37Rv)) (UniProt P9WQA3) (assay: M. tuberculosis aldolase blockers, biochemical, fluorescence, strain H37Rv, confirmation (AID 651616;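 further: 0% = vehicle wells and 100% = reference inhibitor wells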)). Settings: purified M. tuberculosis FBA, fluorescence read-out, at 1 µM, hits give high values.
Fructose-bisphosphate aldolase (Mycobacterium tuberculosis (strain ATCC 25618 / H37Rv)), sequence (P9WQA3 whole entry, looked up): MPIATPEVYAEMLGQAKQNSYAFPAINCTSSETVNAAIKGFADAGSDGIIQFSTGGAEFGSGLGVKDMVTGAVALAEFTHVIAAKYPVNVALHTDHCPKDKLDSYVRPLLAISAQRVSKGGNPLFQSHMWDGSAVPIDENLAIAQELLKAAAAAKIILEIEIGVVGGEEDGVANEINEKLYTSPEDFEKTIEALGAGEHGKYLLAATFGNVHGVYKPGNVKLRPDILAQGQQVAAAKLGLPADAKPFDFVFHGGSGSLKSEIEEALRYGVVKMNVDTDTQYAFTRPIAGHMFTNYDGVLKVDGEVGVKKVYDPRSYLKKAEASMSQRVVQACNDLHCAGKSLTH

| Compound | inhibition |
| --- | --- |
| Cc1cc(C)nc(SCc2cn3c(C)cc(C)nc3n2)n1 | 102% (active) |
| CCOC(=O)COc1nc(C)cc(C(F)(F)F)c1C#N | 39.2% (active) |
| O=C(NCCCN1CCOCC1)c1cnn2c(-c3ccccc3)cc(-c3ccccc3)nc12 | 96.2% (active) |
| O=C(NCCN1CCOCC1)c1cc(-c2cccs2)nc2ccccc12 | 8.64% |
| O=C(Nc1ncc2c(n1)-c1ccccc1OC2)c1ccc(Cl)cc1 | 93.8% (active) |
| Cc1cc(C)c2c(NC(=O)C3CC3)nn(C)c2n1 | 87.2% (active) |
| Cc1ccc2nc(/C(C#N)=C\c3ccc(OC(=O)c4cccs4)cc3)[nH]c2c1 | 53.5% (active) |
| CC1(C(=O)NCc2ccc(F)c(F)c2)Cc2c(-c3ccc4c(c3)OCO4)ccnc2O1 (configuration not stated) | 155% (active) |
| Cc1nn(-c2ccccc2)nc1C(=O)OCC(=O)N1CCCCC1C (configuration not stated) | -2.48% |
| Cc1ccc(-c2nc3ccccc3c(=O)n2-c2ccc(Br)cn2)cc1 | 98.1% (active) |
| Cc1ccc(S(=O)(=O)N2C[C@@H](C)[C@]3(C2)[C@H](O)[C@H](OC(=O)NCc2ccccc2)C[C@H]2C(=O)N(c4ccccc4)C(=O)[C@H]23)cc1 | 9.3% |
| Cc1ccsc1C(=O)N[C@@H](C)c1nnc2ccccn12 | 125% (active) |
| COc1cc2nc(N3CCN(C(=O)[C@@H]4CCCO4)CC3)nc(N)c2cc1OC | 109% (active) |
| N#CC1(Nc2ccc3c4c(cccc24)CC3)CCCCC1 | 119% (active) |
| Cc1noc(C)c1COc1ccc2ccc(=O)oc2c1 | 55.1% (active) |
| O=c1oc2ccccc2cc1-c1cn(-c2ccccc2)c(=S)[nH]1 | 17.6% |
| O=C(Nc1ccc(-c2nnc(-c3ccccc3)o2)cc1)C1CCCO1 (configuration not stated) | 1.4% |
| CC(C)(C)NC(=O)COc1ccc(CNc2ccc3[nH]c(=O)[nH]c3c2)cc1 | 1.48% |
| Cc1nn(C)c(Oc2ccccc2)c1CCNS(=O)(=O)c1ccc(F)cc1 | 157% (active) |
| COc1ccc(C2CC(c3cccs3)=NN2c2ccc(F)cc2)cc1OC (configuration not stated) | 101% (active) |
| CCOc1c2ccc(C(=O)NCc3ccc4c(c3)OCO4)cc2nn1C | 107% (active) |
| COc1ccc(-c2cc(C(=O)Nc3ccccc3O)c3ccccc3n2)cc1 | 133% (active) |
